In PubChem BioAssay (NCATS) one finds Potency data, which are given here for 40 compounds.

Several values for one entry are separate records, joined by “and”; a condition that tells them apart may be missing. Equal values may be shown once. Records with an inconclusive call do not appear. Entries that show only a call come without a potency. Some structures have more than one record in an assay (separate samples or runs), and their calls can disagree. Activity calls are given as the source filed them. Calls follow the shape of the dose curve; as a rule, active = well fitted inhibition curve with a large enough effect; inconclusive = small, poorly fitted or top-dose-only effect; inactive = flat fitted curve, though single readings scatter. Non-standard residues stand in square brackets, D forms with d. Residues, ends and D or L forms follow the SMILES beside them. *: point of attachment. Sta = CC(C)C[C@H](N)[C@@H](O)CC(=O)O; Isovaleryl = CC(C)CC(=O)*
Potency is read from the fitted curve at half-maximal effect.

This assay can be described thus: P-glycoprotein substrates identified in KB-8-5-11 adenocarcinoma cell line, qHTS therapeutic library screen (AID 1346987). Also: nearly all actives have a fitted effect of over 65% in size. To be noted: KB-8-5-11 (P-gp overexpressing) viability, CellTiter-Glo, 72 h; series mostly up to 44.5 µM. An excerpt:
The ATP-binding cassette transporters P-glycoprotein (P-gp) is known to limit brain penetration of many chemotherapy drugs. […] As such, we developed a high-throughput screen (HTS) to identify substrates of P-gp from a series of chemical libraries including the National Center for Advancing Translational Sciences Pharmaceutical Collection NPC, 2,816 compounds), testing a total of 10,804 compounds, most of which have known mechanisms of action. We used the CellTiter-Glo viability assay to test library compounds against the parental KB-3-1 human cervical adenocarcinoma cell line and the colchicine-selected sub-line KB-8-5-11 that over-expresses P-gp. KB-8-5-11 cells were also tested in the presence of a P-gp inhibitor (tariquidar) to assess reversability of transporter-mediated resistance. Of the tested compounds, a total of 90 P-gp substrates were identified including 55 newly identified P-gp substrates. Substrates were confirmed using an orthogonal killing assay against HEK-293 cells transfected with P-gp. As exemplars, we confirmed that […] (cyclin-dependent kinase inhibitor); AT9283, (Janus kinase 2/3 inhibitor); ispinesib (kinesin spindle protein inhibitor); gedatolisib (PKI-587, phosphoinositide 3-kinase/mammalian target of rampamycin inhibitor); GSK-690693 (AKT inhibitor); and KW-2478 (heat shock protein 90 inhibitor) were substrates , and direct ATPase stimulation was assessed. ABCG2 was also found to confer high levels of resistance to AT9283, GSK-690693 and gedatolisib, while ispinesib, AT7519 and KW-2478 were weaker substrates.
The HeLa derivative cell line, KB-3-1, and its colchicine-selected, P-gp-overexpressing subline, KB-8-5-11 were maintained in DMEM with 10% FCS and Pen/Strep with glutamine at 37 degree C in 5% CO2. For KB-8-5-11 cells, colchicine was added to the medium at a concentration of 100 ng/mL. HEK-293 cells transfected with empty vector (pcDNA) or vector containing human ABCB1 (MDR-19) or ABCG2 (R-5) have been described previously (Robey, Lin, Qiu, Chan & Bates, 2011) and were maintained in EMEM supplemented with 10% FCS, Pen/Strep and glutamine with 2 mg/ml G418 to select for the expression of the transporter. Cultures were confirmed to be free of mycoplasma infection using the MycoAlert Mycoplasma Detection Kit (Lonza, Walkersville, MD). For the screen, assay medium was identical to culture medium except for KB-8-5-11 where colchicine was excluded from the medium.
All cell lines were plated into 1536-well plates at 500 cells/well in 5 uL media. Compounds were then pinned in dose-response using a 1536-head pin tool (Kalypsis, San Diego, CA) and plates were incubated at 37 degree C in 5% CO2 for an additional 72 h. CellTiter-Glo reagent (Promega) was dispensed into the wells, incubated for 5 min and luminescence was read on a ViewLux instrument (Perkin-Elmer). Cytotoxic compounds were defined as those that yielded a curve class of -1.1, -1.2, -2.1, -2.2, -2.3, or -2.4, a maximum response of >50% and an AC50 of < 10 uM. Cherry-picked hits from screening analysis were tested with both the KB pair of cell lines, and the pcDNA (empty vector control) and MDR-19 (P-gp overexpressing) pair were tested, in the absence and presence of tariquidar.
For the compound `Cc1cccc(-c2[nH]ncc2-c2ccc3ncccc3n2)n1`, the Potency entry was “inactive”.

On to `S=c1nc[nH]c2nc[nH]c12`, for which the Potency was 2.59 µM (active) and 2.64 µM (active).

As for `CNC[C@@H](O)[C@@H](O)[C@H](O)[C@H](O)CO`, the Potency result was “inactive”.

In the case of `COc1cc(OC)c(C(=O)CCCN2CCCC2)c(OC)c1`, the Potency entry was “inactive”.

In the case of `CN(C)CCc1c[nH]c2ccc(Cn3cncn3)cc12`, the Potency entry was “inactive”.

Consider `CCCS(=O)c1ccc2nc(NC(=O)OC)[nH]c2c1` (stereo not given), for which the Potency was 20.9 µM (active) and 13 µM (active).

As to `O=Nc1c(-c2c(O)[nH]c3cc(Br)ccc23)[nH]c2ccccc12`, the Potency is 9.35 µM (active).

`O=c1c(O)c(-c2ccc(O)cc2O)oc2cc(O)cc(O)c12`: the Potency result is “inactive”.

As for `C[C@@H](N)C1CCC(C(=O)Nc2ccncc2)CC1` (stereo not given in full), the Potency result is “inactive”.

For `CC(=O)NC[C@H]1CN(c2ccc(N3CCOCC3)c(F)c2)C(=O)O1`, the Potency result was “inactive”.

Consider `CCCCCCCCOc1ccccc1C(=O)Nc1ccc(C(=O)OCC[N+](C)(CC)CC)cc1`, for which the Potency entry is “inactive”.

In the case of `O=C(NCCO[N+](=O)[O-])c1cccnc1`, the Potency entry was “inactive”.

Consider `CC(C)(S)[C@@H](N)C(=O)O`, for which the Potency result is “inactive”.

For `CC1Cc2ccccc2N1NC(=O)c1ccc(Cl)c(S(N)(=O)=O)c1` (stereo not given), the Potency entry was “inactive”.

Take `O=C1c2ccccc2-c2n[nH]c3cccc1c23`: the Potency is 18.4 µM (active).

Take `CCCOc1ccc2nc(NC(=O)OC)[nH]c2c1`: the Potency was 231 nM (active) and 651 nM (active) and 11.8 nM (active).

Consider `Cc1cc2c(s1)Nc1ccccc1N=C2N1CCN(C)CC1`, for which the Potency entry is “inactive”.

Take `COCCCOc1ccnc(CS(=O)c2nc3ccccc3[nH]2)c1C` (stereo not given): the Potency is 3.66 µM (active) and inactive.

With `CC(C)CC(=O)N[C@H](C(=O)N[C@H](C(=O)N[C@@H](CC(C)C)[C@@H](O)CC(=O)N[C@@H](C)C(=O)N[C@@H](CC(C)C)[C@@H](O)CC(=O)O)C(C)C)C(C)C` (Isovaleryl-VV[Sta]A[Sta]-OH), the Potency result is “inactive”.

`Cc1cc(=O)oc2cc(O)ccc12`: the Potency result was “inactive”.

Take `CC(C)c1ccc2c(c1)c(SC(C)(C)C)c(CC(C)(C)C(=O)O)n2Cc1ccc(Cl)cc1`: the Potency entry is “inactive”.

`Nc1ccn([C@@H]2O[C@H](CO)[C@@H](O)C2O)c(=O)n1` (stereo not given in full): the Potency result is “inactive”.

As for `CCC[C@@H]1C[C@@H](C(=O)N[C@@H]([C@H]2O[C@H](SC)[C@H](O)[C@@H](O)[C@H]2O)[C@@H](C)O)N(C)C1`, the Potency result is “inactive”.

Consider `COc1c(O)cc2c(c1O)[C@@H]1O[C@H](CO)[C@@H](O)[C@H](O)[C@H]1OC2=O`, for which the Potency result was “inactive”.

As for `CN1C(C(=O)Nc2ccccn2)=C(O)c2sccc2S1(=O)=O`, the Potency entry was “inactive”.

On to `COc1ccc(C2(C#N)CCC(C(=O)O)CC2)cc1OC1CCCC1` (stereo not given), for which the Potency entry was “inactive”.

Consider `CCN(CC)CCOc1ccc(Cc2ccccc2)cc1`, for which the Potency result was “inactive”.

Consider `CCOC(=O)C1=C[C@@H](OC(CC)CC)[C@H](NC(C)=O)[C@@H](N)C1`, for which the Potency entry was “inactive”.

As to `Cc1c(OCC(F)(F)F)ccnc1CS(=O)c1nc2ccccc2[nH]1` (stereo not given), the Potency result was “inactive”.

As for `Clc1ccc(C(Cn2ccnc2)OCc2ccsc2Cl)c(Cl)c1` (stereo not given), the Potency was 18.4 µM (active).

For the compound `CN(c1nccc(=O)[nH]1)C1CCN(c2nc3ccccc3n2Cc2ccc(F)cc2)CC1`, the Potency entry is “inactive”.

In the case of `NC(=O)Cc1cccc(C(=O)c2ccccc2)c1N`, the Potency entry was “inactive”.

As to `Cc1cc(O)c2c(c1)C(=O)c1cc(O)cc(O)c1C2=O`, the Potency result was “inactive”.

As for `CNC[C@H](O)c1ccc(O)c(O)c1`, the Potency result is “inactive”.

For `N[C@@H](Cc1cc(I)c(Oc2cc(I)c(O)c(I)c2)c(I)c1)C(=O)O`, the Potency result is “inactive”.

In the case of `Cc1ccc(Nc2nccc(N(C)c3ccc4c(C)n(C)nc4c3)n2)cc1S(N)(=O)=O`, the Potency result was “inactive”.

As for `CC1=C(C)C(=O)C(C(CCCCCC(=O)O)c2ccccc2)=C(C)C1=O` (stereo not given), the Potency entry was “inactive”.

With `c1cnc2cc3c(cc2n1)C1CNCC3C1`, the Potency result was “inactive”.

Consider `NS(=O)(=O)c1cc(C(=O)O)c(NCc2ccco2)cc1Cl`, for which the Potency entry was “inactive”.

For `Clc1ccc2c(N3CCN(CCCN4CCN(c5ccnc6cc(Cl)ccc56)CC4)CC3)ccnc2c1`, the Potency result is “inactive”.
